Records with an inconclusive call do not appear. Entries that show only a call come without a potency. Values without a mark were called inactive. Activity calls are given as the source filed them. The call rests on the fitted dose curve; in most records, active means well fitted inhibition curve with a large enough effect; inconclusive means small, poorly fitted or top-dose-only effect; inactive means no such curve, though single readings can be large or run the other way.
Columns and labels:
[1] = system: Zika virus NS2B-NS3 protease (unlinked complex); assay: Primary screen GU Rhodamine qHTS for Zika virus inhibitors: Unlinked NS2B-NS3 protease assay (AID 1347159); further: nearly all actives have a fitted effect of over 60% in size; further: potency means the concentration at half of the fitted maximal effect
Procedure, shortened: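 Compounds, tested up to 114 microM, were incubated for 15 minutes with 25 nM unlinked NS2B-NS3 protease at pH 8.0. Cleavage of 1.5 microM Rhodamine110 substrate was then followed by fluorescence for 15 minutes.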

[2] = system: Zika virus NS2B-NS3 protease (linked construct); assay: Primary screen NINDS Rhodamine qHTS for Zika virus inhibitors (AID 1347160); further: nearly all actives have a fitted effect of over 55% in size
Procedure, shortened: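 Percent inhibition, normalized to uninhibited and enzyme-free controls, is fitted to a 4-parameter Hill equation. Fluorescence change comes from a 15-min cleavage of 1.5 microM bis-peptide Rhodamine110 substrate by 25 nM linked NS2B-NS3 at room temperature.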

Compound: CC(C)(C)NC(=O)[C@@H](c1cccnc1)N(C(=O)c1ccco1)c1ccc(C(C)(C)C)cc1
- Potency [1]: inactive
- Potency [2]: inactive

Compound: C[C@H](O)[C@H](O)/C=C/c1cccc(O)c1CO
- Potency [1]: inactive
- Potency [2]: inactive

Compound: Oc1ccc2nc(CN3CCC(Cc4ccccc4F)CC3)[nH]c2c1
- Potency [1]: inactive
- Potency [2]: inactive

Compound: O=C(Nc1nc2ccccc2n1CCc1ccccc1)c1ccccc1
- Potency [1]: inactive
- Potency [2]: inactive

Compound: CC1(C)CCCC2(C)C1C(O)C=C(CO)C2(O)CO (stereo not given)
- Potency [1]: inactive
- Potency [2]: inactive

Compound: C[C@@H]1O[C@@H](O[C@@H]2[C@@H](O[C@@H]3O[C@@H](C)[C@H](O[C@@H]4OC[C@H](O)[C@H](O[C@@H]5OC[C@@H](O)[C@H](O)[C@H]5O)[C@H]4O)[C@@H](O[C@@H]4OC[C@](O)(CO)[C@H]4O)[C@H]3O)[C@H](OC(=O)[C@]34CCC(C)(C)C[C@H]3C3=CCC5[C@@]6(C)C[C@H](O)[C@H](O[C@@H]7O[C@H](CO[C@@H]8OC[C@H](O)[C@H](O)[C@H]8O)[C@@H](O)[C@H](O)[C@H]7O)C(C)(C)C6CC[C@@]5(C)[C@]3(C)C[C@H]4O)OC[C@H]2O)[C@H](O)[C@H](O)[C@H]1O (stereo not given in full)
- activity change, negative = inhibition [1]: 11.8% [at 19.1 µM]
- activity change, negative = inhibition [2]: 1.34% [at 10.7 µM]

Compound: COc1c2ccoc2cc2oc(CO[C@@H]3O[C@H](CO)[C@@H](O)[C@H](O)[C@H]3O)cc(=O)c12
- Potency [1]: inactive
- Potency [2]: inactive

Compound: CN(C)CCn1cc(S(=O)(=O)c2cccc(F)c2)c2cccnc21
- Potency [1]: inactive
- Potency [2]: inactive

Compound: O=C(O)c1ccc(CN2CCC(CN[C@@H]3C[C@H]3c3ccccc3)CC2)cc1
- Potency [1]: inactive
- Potency [2]: inactive

Compound: C[C@@H]1CC[C@]2(C(=O)O[C@@H]3O[C@H](CO)[C@@H](O)[C@H](O)[C@H]3O)CC[C@]3(C)C(=CCC4[C@@]5(C)C[C@@H](O)[C@H](O)[C@@](C)(C(=O)O[C@H]6[C@H](O)C[C@@]7(C)C(CC[C@]8(C)C7CC=C7[C@H]9[C@](C(=O)O[C@@H]%10O[C@H](CO)[C@@H](O)[C@H](O)[C@H]%10O)(CC[C@@H](C)[C@@]9(C)O)CC[C@]78C)[C@@]6(CO)C(=O)O)C5CC[C@]43C)[C@@H]2[C@]1(C)O (stereo not given in full)
- activity change, negative = inhibition [1]: -16.4% [at 19.1 µM]
- activity change, negative = inhibition [2]: -25.7% [at 10.7 µM]

Compound: CO[C@H]1/C=C/[C@@](C)(O)/C=C/C(=O)O[C@H](C)[C@@H](C)CC/C=C/1C
- Potency [1]: inactive
- Potency [2]: inactive

Compound: CC1(C)CCC2(C(=O)OC3OCC(O)C(O)C3O)CCC3(C)C(=CCC4C5(C)CC(O)C(OC6OC(COC7OCC(O)C(O)C7O)C(O)C(O)C6O)C(C)(C)C5CCC43C)C2C1 (stereo not given)
- Potency [1]: inactive
- Potency [2]: inactive

Compound: CC1(CCOC2OC(CO)C(O)C(O)C2O)CCC23OC2(C1)C(O)CC1C(C)(C(=O)O)CCCC13C (stereo not given)
- Potency [1]: inactive
- Potency [2]: inactive

Compound: COc1ccc(C2COc3cc(O)ccc3C2)c(O)c1 (stereo not given)
- Potency [1]: inactive
- Potency [2]: inactive

Compound: COC(=O)CC(C)(O)CC(=O)OCc1ccc(O[C@@H]2O[C@H](CO)[C@@H](O)[C@H](O)[C@H]2O)cc1 (stereo not given in full)
- Potency [1]: inactive
- Potency [2]: inactive

Compound: CC(Cc1cc2c(c(C(N)=O)c1)N(CCCO)CC2)NCCOc1ccccc1OCC(F)(F)F (stereo not given)
- Potency [1]: inactive
- Potency [2]: inactive

Compound: CC1(C)CC[C@]23CO[C@@]4(CCC5[C@@]6(C)CC[C@H](O[C@@H]7OC[C@H](O[C@@H]8O[C@H](CO)[C@@H](O)[C@H](O)[C@H]8O)[C@H](O)[C@H]7O[C@@H]7O[C@H](CO)[C@@H](O[C@@H]8O[C@H](CO)[C@@H](O)[C@H](O)[C@H]8O)[C@H](O)[C@H]7O)[C@@](C)(CO)C6CC[C@@]5(C)[C@]4(C)C[C@H]2OC2OCC(O)C(O)C2O)C3C1 (stereo not given in full)
- activity change, negative = inhibition [1]: 15.7% [at 19.1 µM]
- outcome [2]: inactive [at 10.7 µM]

Compound: O=C(c1cc2c(cc1F)OC(c1ccc(F)cc1)(c1ccc(Cl)cc1Cl)O2)N1CCOCC1 (stereo not given)
- Potency [1]: inactive
- Potency [2]: inactive

Compound: COc1cc(O)c2c(c1)C1=C[C@H](O)[C@@H](O)C[C@]1(C)OC2=O
- Potency [1]: inactive
- Potency [2]: inactive

Compound: COc1ccc2[nH]c3c(-c4cccc5ccccc45)nccc3c2c1
- Potency [1]: inactive
- Potency [2]: inactive

Compound: COc1cc2c(cc1OC)-c1[nH]nc(Nc3cccc(F)c3)c1C2
- Potency [1]: inactive
- Potency [2]: inactive

Compound: COc1c2c(c(C)c3c1C(=O)OC3)OC1(C)CC(O)C34OC(OC)(OC3(C)C)C(O)CC4(C)C1C2 (stereo not given)
- Potency [1]: inactive
- Potency [2]: inactive

Compound: COC(=O)C1=CO[C@@H](O[C@@H]2O[C@H](CO)[C@@H](O)[C@H](O)[C@H]2O)[C@@H]2C(COC(C)=O)=C[C@H](O)[C@H]12
- Potency [1]: inactive
- Potency [2]: inactive

Compound: COc1c2c(c(C)c3c1C(=O)OC3)OC1(C)CC(O)C(C(C)(C)O)C(C)(CCC(=O)O)C1C2 (stereo not given)
- Potency [1]: inactive
- Potency [2]: inactive

Compound: CC(C)c1cc(C(=O)N2CC[C@H](NC(=O)C3CC3)C2)n[nH]1
- Potency [1]: inactive
- Potency [2]: inactive

Compound: C/C=C(\C)C(=O)OCC1OC(OC2OC(COC(=O)/C(C)=C/C)C(OC3OC(CO)C(OC(=O)/C(C)=C/C)C(OC(=O)/C(C)=C/C)C3O)C(O)C2O)C(O)C(O)C1OC1OC(CO)C(OC(=O)/C(C)=C/C)C(OC(=O)/C(C)=C/C)C1O (stereo not given)
- Potency [1]: inactive
- Potency [2]: inactive

Compound: CC(=O)C1=CCC2C3CCC4CC(O[C@@H]5O[C@H](CO)[C@@H](O[C@@H]6O[C@@H](C)[C@H](O)[C@@H](O)[C@H]6O)[C@H](O)[C@H]5O[C@@H]5O[C@H](CO)[C@@H](O)[C@H](O)[C@H]5O)CCC4(C)C3CCC12C (stereo not given in full)
- Potency [1]: inactive
- Potency [2]: inactive

Compound: NC1CCCCN(c2c(F)cc3c(=O)c(C(=O)O)cn(C4CC4)c3c2Cl)C1 (stereo not given)
- Potency [1]: inactive
- Potency [2]: inactive

Compound: COC(=O)N(C)c1c(N)nc(-c2nn(Cc3ccccc3F)c3ncccc23)nc1N
- Potency [1]: inactive
- Potency [2]: inactive

Compound: Nc1nc(-n2cc(C(=O)O)c(=O)c3cc(F)c(N4CC(O)C4)c(Cl)c32)c(F)cc1F
- Potency [1]: inactive
- Potency [2]: inactive

Compound: CC(NC(=O)CCc1nc2ccccc2c(=O)[nH]1)c1ccccc1 (stereo not given)
- Potency [1]: inactive
- Potency [2]: inactive

Compound: C=C1C(O)C(O)C2(CC3C(C)=CCC4C(C)(CO)CCCC34C)OC2C1O (stereo not given)
- Potency [1]: inactive
- Potency [2]: inactive

Compound: C[C@@H]1C(=O)O[C@H]2[C@H](O)C34[C@H]5C[C@@H](C(C)(C)C)C36[C@@H](OC(=O)[C@@H]6O)O[C@@]4(C(=O)O5)[C@@]12O (stereo not given in full)
- Potency [1]: inactive
- Potency [2]: inactive

Compound: CCNC(=O)Nc1ccc(-c2nc3c(c(N4CCOC[C@@H]4C)n2)CCN(c2ncccn2)C3)cc1
- Potency [1]: inactive
- Potency [2]: inactive

Compound: O=C1CC2(CCCC2)[C@H](O)C(=O)N1CCCCN1CCN(c2ncccn2)CC1
- Potency [1]: inactive
- Potency [2]: inactive

Compound: c1cn2cc(-c3ccc4cn[nH]c4c3)nc(Nc3ccc(N4CCOCC4)cc3)c2n1
- Potency [1]: inactive
- Potency [2]: inactive

Compound: CN(C)c1nc(NC2CCC(NC(=O)c3ccc(F)c(F)c3)CC2)nc2ccccc12 (stereo not given)
- Potency [1]: inactive
- Potency [2]: inactive

Compound: N#Cc1ccc(-c2cnc3[nH]cc(NC(=O)c4cccnc4)c3c2)cc1
- Potency [1]: inactive
- Potency [2]: inactive

Compound: C=C(C(=O)O)C1CC(O)C2(C)CCCC(=C)C2C1 (stereo not given)
- Potency [1]: inactive
- Potency [2]: inactive

Compound: CN(C)C/C=C/C(=O)Nc1cccc(C(=O)Nc2ccc(Nc3nccc(-c4cccnc4)n3)cc2)c1
- Potency [1]: 79.4 µM (active)
- Potency [2]: inactive

Compound: Cc1cccc(-c2[nH]c(Cc3cccc(C(N)=O)c3)nc2-c2ccc3nccnc3c2)n1
- Potency [1]: inactive
- Potency [2]: inactive

Compound: CC(C)S(=O)(=O)NC[C@H](C)c1ccc(NC(=O)c2cc(F)cc(F)c2)cc1
- Potency [1]: inactive
- Potency [2]: inactive

Compound: Cc1nc2sc(C(=O)NCc3ccncc3)c(N)c2c(C)c1Cl
- Potency [1]: inactive
- Potency [2]: inactive

Compound: COc1c2c(c(C)c3c1C(=O)OC3)O[C@@]1(C)CCC3(C(C)(C)O)OC(=O)CC[C@]3(C)[C@H]1C2 (stereo not given in full)
- Potency [1]: inactive
- Potency [2]: inactive

Compound: COc1cc(Br)c(S(=O)(=O)Nc2ccc(C(F)(F)F)c(O[C@@H]3CCN(C)C3)c2)cc1OC
- Potency [1]: inactive
- Potency [2]: inactive

Compound: C=C1[C@@H]2CC[C@@H]3[C@@](CCC4C(C(=O)O)(C(=O)O)C[C@@H](O[C@@H]5O[C@H](CO)[C@@H](O)[C@H](O)[C@H]5OC(=O)CC(C)C)C[C@]43C)(C2)[C@H]1O (stereo not given in full)
- Potency [1]: inactive
- Potency [2]: inactive

Compound: COc1cc(OC)c(/C=C/S(=O)(=O)Cc2ccc(OC)c(NCC(=O)O)c2)c(OC)c1
- Potency [1]: inactive
- Potency [2]: inactive

Compound: COc1ccc(-c2ccc3c(N4CCOCC4)nc(N4CC(C)OC(C)C4)nc3n2)cc1CO (stereo not given)
- Potency [1]: inactive
- Potency [2]: inactive

Compound: C=C1CCC[C@]2(C)CC[C@@H](C(=C)C(=O)O)[C@H](O)[C@@H]12
- Potency [1]: inactive
- Potency [2]: inactive

Compound: C[C@@H]1O[C@@H](O[C@H]2[C@@H]3C=CO[C@@H](O[C@@H]4O[C@H](CO)[C@@H](O)[C@H](O)[C@H]4O)[C@@H]3[C@@]3(CO)O[C@@H]23)[C@H](OC(=O)/C=C/c2ccc(O)c(O)c2)[C@H](O)[C@H]1O
- Potency [1]: inactive
- Potency [2]: inactive

Compound: COc1cc(N)c(Cl)cc1C(=O)NC[C@@H]1CCN2CCC[C@@H]12
- Potency [1]: inactive
- Potency [2]: inactive

Compound: CC(=O)N1CCN(Cc2ccc([C@H](C)Nc3nccc(N4C(=O)OC[C@@H]4C(C)C)n3)cc2)CC1
- Potency [1]: inactive
- Potency [2]: inactive

Compound: FC(F)(F)c1ccc(Nc2nc(-c3c(C(F)(F)F)nc4ccccn34)cs2)cc1
- Potency [1]: inactive
- Potency [2]: inactive

Compound: CCC(O)(C(=O)OCc1ccccc1NC(=O)CCC(=O)O)C(C)O (stereo not given)
- Potency [1]: inactive
- Potency [2]: inactive

Compound: O=C1CSc2ccccc2N1Cc1cccc(C(F)(F)F)c1
- Potency [1]: inactive
- Potency [2]: inactive

Compound: CC(=O)OC1C(c2ccccc2)CCC(c2ccccc2)C1OC(C)=O (stereo not given)
- Potency [1]: inactive
- Potency [2]: inactive

Compound: CC12CCC3c4ccc(OC5OC(C(=O)O)C(O)C(O)C5O)cc4CCC3C1CCC2O (stereo not given)
- Potency [1]: inactive
- Potency [2]: inactive

Compound: Oc1ccc(CNc2ccccc2F)c2cccnc12
- Potency [1]: inactive
- Potency [2]: inactive

Compound: CC(C)c1nnc(-c2ccc(-c3ccccc3)nc2)n1-c1cccc2nonc12
- Potency [1]: inactive
- Potency [2]: inactive

Compound: CC12CCC(OC3OC(CO)C(O)C(OC4OC(CO)C(O)C(O)C4O)C3O)CC1=CCC1C2CCC2(C)/C(=C3/COC(=O)C3)CCC12O (stereo not given)
- Potency [1]: inactive
- Potency [2]: inactive

Reference: PubChem BioAssay (NCATS)
